Laboratory results reported in PubChem BioAssay (NCATS).
Values without a mark were called inactive. Calls come from the whole dose curve; as a rule, active = well fitted curve in the direction sought with a large enough effect; inconclusive = small, poorly fitted or top-dose-only effect, or another doubt; inactive = no such curve, though single readings can be large; an effect the other way counts as inactive or inconclusive. Results filed as inconclusive are left out.

System: not listed separately
Assay: Primary fluorescence-based thiol-reactive (MSTI) qHTS assay for identification of artifact compounds. (AID 1845221);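 note: thiol-reactive compounds lower the probe fluorescence signal; nearly all actives have a fitted effect of over 65% in size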
Conditions: MSTI thiol-reactivity probe, 1 h; series mostly up to 53.8 µM; activity change, negative = thiol reactive: at the top concentration
Summary of the method: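 MSTI probe at 4 uM final in 2% DMSO/PBS pH 7.4; compounds, 1 h at room temperature in dark. Fluorescence Ex/Em 525/598 nm, normalised to Acetyl-MSTI and MSTI, fitted to 4-parameter Hill.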

Row | Compound | activity change, negative = thiol reactive
1 | Cc1cn(C[C@H](N)C(=O)O)c(=O)n(Cc2cc(-c3ccccc3)sc2C(=O)O)c1=O | -10.4%
2 | CCC(C)(OC(C)=O)C(=O)O[C@H]1[C@H](OC(C)=O)C[C@@H]2[C@@](C)([C@@H]3C[C@H]4C=CO[C@H]4O3)[C@H](C)C[C@H](OC(C)=O)[C@@]2(COC(C)=O)[C@@]12CO2 (some centres not stated) | 22.3% [at 25.6 µM]
3 | CCCCCCn1c(=O)c(C(=O)Nc2ccc(C(=O)OCCC)cc2)c(O)c2ccccc21 | -6.91% [at 11.5 µM]
4 | CN1CCCC1CCOC(c1cc2nccc(C(=O)O)c2[nH]1)c1ccccc1Cl (configuration not stated) | 42.1%
5 | COC1C(O)C(C)OC(OC2C(CO)O[C@@H](O[C@@H]3CC4CCC5C(CC[C@]6(C)[C@@H](C7=CC(=O)OC7)CC[C@]56O)[C@@]4(C)[C@H](O)C3)C(O)C2O)C1O (some centres not stated) | 12.5% [at 25.6 µM]
6 | CN(C(=O)Cc1ccccc1)C(CN1CCCC1)c1ccccc1 (configuration not stated) | -23.6%
7 | CN1[C@@H]2CC[C@H]1CC(OC(=O)C1C=Nc3ccccc31)C2 (some centres not stated) | 5.4%
8 | C=C(CO)C(=O)O[C@H]1C/C(C)=C/CC/C(CO)=C/[C@H]2OC(=O)C(=C)[C@H]12 | 26.6%
9 | CCCN1CCO[C@H]2c3cc(O)ccc3OC[C@@H]21 | -12%
10 | C[C@]12CC[C@H]3[C@@H]([C@H](O)CC4=CC(=O)CC[C@@]43C)[C@@H]1CC[C@@H]2O | 26.9%
11 | COc1cc2c(cc1OC)[C@@]13CCN4CC5=CCO[C@H]6CC(=O)N2[C@H]1[C@H]6[C@H]5C[C@H]43 | 5.93% [at 25.6 µM]
12 | CN1C(=O)N(c2ccc(C#N)c(C(F)(F)F)c2)C(=O)[C@]1(CO)c1ccccc1 | 118%
13 | C/C=C(\C)C(=O)OC1CC2C(C)(C)OC(=O)CC(OC(C)=O)C2(C)C2CC(OC(=O)C(C)C)C3(C)C(c4ccoc4)CC4OC43C12C (configuration not stated) | 26.1% [at 25.6 µM]
14 | CC[C@H]1CN2CC[C@H]1C[C@H]2[C@H](O)c1ccnc2ccc(OC)cc12 | 108%
15 | C=C1[C@@H]2CC[C@@]3(C)[C@H](c4ccoc4)OC(=O)C[C@]13O[C@H]1CC(=O)C(C)(C)[C@H](C(OC(C)=O)C(=O)OC)[C@]12C (some centres not stated) | 61.1% [at 25.6 µM]
16 | O=C(N1CCOCC1)N1CCN(c2ccc(Cl)cc2)CC1 | -6.06%
17 | C/C=C(\C)C(=O)OC1CC2C(CC=C3CC(OC4CC(OC)C(OC5CC(OC)C(OC6OC(C)C(OC7OC(CO)C(O)C(O)C7O)C(OC)C6O)C(C)O5)C(C)O4)CCC32C)C2(O)CCC(C(C)=O)C12C (configuration not stated) | 19.1% [at 11.5 µM]
18 | C=C[C@H]1CN2CC[C@H]1C[C@@H]2[C@@H](O)c1ccnc2ccccc12 | 40.1%
19 | Cc1cccc(NC(=O)N[C@@H]2N=C(c3ccccc3)c3ccccc3N(C)C2=O)c1 | 579%
20 | CC1=C2C[C@H]3[C@@H](CC=C4C[C@@H](O)CC[C@@]43C)[C@@H]2CC[C@]12O[C@@H]1C[C@H](C)CN[C@H]1[C@H]2C | 29.9%
21 | C/C=C(\C)C(=O)O[C@H]1[C@H](OC(C)=O)[C@]2(CO)[C@H](O)[C@H](O)[C@]3(C)C(=CCC4[C@@]5(C)CC[C@H](O[C@@H]6O[C@H](C(=O)O)[C@@H](O)[C@H](O[C@@H]7OC[C@H](O)[C@H](O[C@@H]8OC[C@H](O)[C@H](O)[C@H]8O)[C@H]7O)[C@H]6O[C@@H]6O[C@H](CO)[C@@H](O)[C@H](O)[C@H]6O)C(C)(C)C5CC[C@]43C)[C@@H]2CC1(C)C (some centres not stated) | 214% [at 11.5 µM]

System: Nanoluciferase (engineered Oplophorus gracilirostris luciferase)
Assay: Primary Nanoluciferase (NLuc) qHTS assay for identification of artifact compounds. (AID 1845222);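 note: 0% = DMSO and -100% = no enzyme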
Conditions: NLuc-conditioned medium, Nano-Glo luminescence, 5 min; series mostly up to 54.1 µM; activity, negative = inhibition: at the top concentration
Summary of the method: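 Luminescence from secreted NLuc (filtered, 1:55-diluted S16 cell medium) read 5 min after Nano-Glo substrate; compounds preincubated 15 min, RT. Hill fits of inhibition normalized to DMSO and no-enzyme.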

Row | Compound | activity, negative = inhibition
22 | Cc1cn(C[C@H](N)C(=O)O)c(=O)n(Cc2cc(-c3ccccc3)sc2C(=O)O)c1=O | -0.545%
23 | CCC(C)(OC(C)=O)C(=O)O[C@H]1[C@H](OC(C)=O)C[C@@H]2[C@@](C)([C@@H]3C[C@H]4C=CO[C@H]4O3)[C@H](C)C[C@H](OC(C)=O)[C@@]2(COC(C)=O)[C@@]12CO2 (some centres not stated) | 0.118% [at 25.7 µM]
24 | CC1C/C=C/C(O)C(O)CC/C=C/c2cc(O)cc(O)c2C(=O)O1 (configuration not stated) | -2.22%
25 | CC(C)(O)[C@H]1O[C@H]2CC[C@@]3(C)[C@@](O)(CC[C@H]4Cc5c([nH]c6ccccc56)[C@@]43C)C2=CC1=O | -2.02% [at 25.7 µM]
26 | CCCCCCn1c(=O)c(C(=O)Nc2ccc(C(=O)OCCC)cc2)c(O)c2ccccc21 | 1.06% [at 11.6 µM]
27 | CN1CCCC1CCOC(c1cc2nccc(C(=O)O)c2[nH]1)c1ccccc1Cl (configuration not stated) | 0.0202%
28 | C[C@@H]1C(=O)O[C@H]2[C@H](O)[C@@]34[C@@H]5OC(=O)[C@@]3(O[C@@H]3OC(=O)[C@@H](O)[C@@]34[C@H](C(C)(C)C)[C@H]5O)[C@@]12O | 0.206% [at 25.7 µM]
29 | COC1C(O)C(C)OC(OC2C(CO)O[C@@H](O[C@@H]3CC4CCC5C(CC[C@]6(C)[C@@H](C7=CC(=O)OC7)CC[C@]56O)[C@@]4(C)[C@H](O)C3)C(O)C2O)C1O (some centres not stated) | 0% [at 25.7 µM]
30 | CN(C(=O)Cc1ccccc1)C(CN1CCCC1)c1ccccc1 (configuration not stated) | 1.97%
31 | CN1[C@@H]2CC[C@H]1CC(OC(=O)C1C=Nc3ccccc31)C2 (some centres not stated) | 4.58%
32 | C=C(CO)C(=O)O[C@H]1C/C(C)=C/CC/C(CO)=C/[C@H]2OC(=O)C(=C)[C@H]12 | 4.88%
33 | CCCN1CCO[C@H]2c3cc(O)ccc3OC[C@@H]21 | 3.13%
34 | C[C@]12CC[C@H]3[C@@H]([C@H](O)CC4=CC(=O)CC[C@@]43C)[C@@H]1CC[C@@H]2O | -0.38%
35 | CC(=O)O[C@H]1C[C@@H](OC(C)=O)C(C)(C)C2C[C@@H](O)[C@]3(C)C(CC[C@@]4(C)[C@H](C5=CC(=O)OC5O)C[C@H]5O[C@]543)[C@]21C (some centres not stated) | 0.885% [at 25.7 µM]
36 | COc1cc2c(cc1OC)[C@@]13CCN4CC5=CCO[C@H]6CC(=O)N2[C@H]1[C@H]6[C@H]5C[C@H]43 | 0% [at 25.7 µM]
37 | CN1C(=O)N(c2ccc(C#N)c(C(F)(F)F)c2)C(=O)[C@]1(CO)c1ccccc1 | -6.58%
38 | C/C=C(\C)C(=O)OC1CC2C(C)(C)OC(=O)CC(OC(C)=O)C2(C)C2CC(OC(=O)C(C)C)C3(C)C(c4ccoc4)CC4OC43C12C (configuration not stated) | -2.35% [at 25.7 µM]
39 | CC[C@H]1CN2CC[C@H]1C[C@H]2[C@H](O)c1ccnc2ccc(OC)cc12 | 2.71%
40 | C[C@@]1(C(=O)O)CC[C@]2(C)CC[C@]3(C)C4=CC(=O)c5cc(O)c(O)cc5[C@]4(C)CC[C@@]3(C)[C@@H]2C1 | 0% [at 25.7 µM]
41 | C=C1[C@@H]2CC[C@@]3(C)[C@H](c4ccoc4)OC(=O)C[C@]13O[C@H]1CC(=O)C(C)(C)[C@H](C(OC(C)=O)C(=O)OC)[C@]12C (some centres not stated) | -0.492% [at 25.7 µM]
42 | O=C(N1CCOCC1)N1CCN(c2ccc(Cl)cc2)CC1 | 3.65%
43 | C/C=C(\C)C(=O)OC1CC2C(CC=C3CC(OC4CC(OC)C(OC5CC(OC)C(OC6OC(C)C(OC7OC(CO)C(O)C(O)C7O)C(OC)C6O)C(C)O5)C(C)O4)CCC32C)C2(O)CCC(C(C)=O)C12C (configuration not stated) | 4.82% [at 11.6 µM]
44 | C=C[C@H]1CN2CC[C@H]1C[C@@H]2[C@@H](O)c1ccnc2ccccc12 | -1.21%
45 | CC1=C2C[C@H]3[C@@H](CC=C4C[C@@H](O)CC[C@@]43C)[C@@H]2CC[C@]12O[C@@H]1C[C@H](C)CN[C@H]1[C@H]2C | 4.01%
46 | C/C=C(\C)C(=O)O[C@H]1[C@H](OC(C)=O)[C@]2(CO)[C@H](O)[C@H](O)[C@]3(C)C(=CCC4[C@@]5(C)CC[C@H](O[C@@H]6O[C@H](C(=O)O)[C@@H](O)[C@H](O[C@@H]7OC[C@H](O)[C@H](O[C@@H]8OC[C@H](O)[C@H](O)[C@H]8O)[C@H]7O)[C@H]6O[C@@H]6O[C@H](CO)[C@@H](O)[C@H](O)[C@H]6O)C(C)(C)C5CC[C@]43C)[C@@H]2CC1(C)C (some centres not stated) | 2.49% [at 11.6 µM]
47 | CC1=CC2/C=C(\C)CCC(O)C3OC(C)(C)OC3CC(=O)OC23C(=O)NC(CC(C)C)C3C1C (configuration not stated) | -8.26% [at 25.7 µM]
